Assay results reported in PubChem BioAssay (NCATS).
Results filed as inconclusive are left out. Where a call stands in place of a potency, no number is given. Active and inactive are the calls of the source. Calls follow the shape of the dose curve; as a rule, active = well fitted cell-killing curve with a large enough effect; inconclusive = small, poorly fitted or top-dose-only effect; inactive = no such curve, though single readings can be large or run the other way. Where a SMILES comes first, the peptide text is derived from it. [ ]: non-standard residue; d: D form. pGlu = O=C1CC[C@@H](C(=O)O)N1

experiment: qHTS of pediatric cancer cell lines to identify multiple opportunities for drug repurposing: Primary screen for MG 63 (6-TG R) cells (AID 1347105); details: MG 63 (6-TG R) viability, CellTiter-Glo, 48 h; series mostly up to 46 µM; also: nearly all actives have a fitted effect of over 50% in size
Description: Drug repurposing or repositioning has been offered as a strategy for drug development in oncology programs. This approach has special potential for childhood cancers and other rare or orphan diseases, where the expected return on new drug development has been a disincentive to pharmaceuticals. […] In this project we exploit the poly-pharmacology of drugs to discover new indications via phenotypic screening of a panel of 19 well-characterized cell lines derived from solid tumors seen in children and adolescents. The goal is to identify approved drugs with previously unrecognized anticancer properties that has the potential to reveal new mechanisms and biological processes involved in carcinogenesis or drug resistance. We employed a titration-based paradigm (quantitative high-throughput screening or qHTS), where all compounds were tested at multiple concentrations for their effect on cell viability. Concentration-response curves (CRCs) were derived directly from the primary screen, and both potency and efficacy values were used to identify compounds with robust bioactivity profiles. We screened the NIH Chemical Genomics Center (NCGC) Pharmaceutical Collection (NPC) and Mechanism Interrogation Plate (MIPE) small molecule collections of approved and investigational compounds against these cell lines; and measured metabolically active cells after 48 hours of compound treatment as a proxy for cell viability. […] Assay Submitter: Nathalia J. Martinez, National Center for Advancing Translational Sciences, National Institutes of Health, Rockville, MD, USA; email: natalia.martinez@nih.gov Shen, M et al. Quantitative high-throughput phenotypic screening of pediatric cancer cell lines identifies multiple opportunities for drug repurposing. Oncotarget 2017 Dec 19;9(4):4758-4772. PMID 29435139.
The cells were obtained from University of North Carolina (UNC), Pediatric Preclinical Testing Program (PPT), and Coriell Institute (CI). qHTS cell viability assay: Cells were assayed in growth media at a density of 500-1,000 cells/well. Five microliters of cells were dispensed into 1,536-well, white, solid-bottom, TC-treated plates (Greiner Bio One) using a multidrop dispenser and incubated at 37 degrees C, 5% CO2, under a humidified atmosphere for 5 hours. Twenty-three nanoliters of compounds and controls (neutral control DMSO or positive control bortezomib at final concentration of 2.3 µM) were subsequently transferred by Kalypsys pintool. For primary screens, the MIPE collection was tested at 11-point dilutions (final concentrations range from 0.78 nM to 46 µM) and the NPC collection at 8-point dilutions (final concentrations range from 0.59 nM to 46 µM). Compounds tested in follow-up screens were assayed at 11-point dilutions. Cells were incubated for 48 hours, followed by addition of 3 µL of CellTiter-Glo (Promega). After a 15 min incubation at room temperature, samples were analyzed for luminescence intensity using a ViewLux High-throughput CCD imager equipped with clear filters.

SMILES | Potency
CCNC(=O)[C@@H]1CCCN1C(=O)[C@H](CCCN=C(N)N)NC(=O)[C@H](CC(C)C)NC(=O)CNC(=O)[C@H](Cc1ccc(O)cc1)NC(=O)[C@H](CO)NC(=O)[C@H](Cc1c[nH]c2ccccc12)NC(=O)[C@H](Cc1cnc[nH]1)NC(=O)[C@@H]1CCC(=O)N1 ([pGlu]HWSYGLRP-NHEt) | inactive
CNC(=O)c1c(I)c(NC(C)=O)c(I)c(C(=O)O)c1I | inactive
CCCCC/C=C\C/C=C\CCCCCCCC(=O)NC(C)c1ccccc1 (stereo not given) | inactive
Cn1c(=O)c2c(ncn2CC(=O)O)n(C)c1=O | inactive
CCC(CN)=C(c1ccccc1)c1ccccc1 | inactive
Nc1ccc(C(=O)N2CC3CC(CN(Cc4ccccc4)C3)C2)cc1 | inactive
COc1ccccc1N1CCN(CC(O)COc2cc(OC)c(OC)c(OC)c2)CC1 (stereo not given) | inactive
O=C(COCCOCCOCC(=O)Nc1c(I)cc(I)c(C(=O)O)c1I)Nc1c(I)cc(I)c(C(=O)O)c1I | inactive
CC(=O)N(CC(=O)N(C)C)c1ccccc1 | inactive
CCC(=O)Oc1ccc2c(c1)CC[C@@H]1[C@@H]2CC[C@@]2(C)[C@H]1C[C@@H](OC(=O)CC)[C@@H]2OC(=O)CC | inactive
CN1CCN(N)CC1 | inactive
Oc1ccccc1 | inactive
COc1ccc2cc(C=O)ccc2c1 | inactive
CCc1cccc2c(CCO)c[nH]c12 | inactive
CCCCC(CC)COC(=O)c1ccccc1C(=O)O (stereo not given) | inactive
Cc1ncc(CO)c(CO)c1O | inactive
O=C(O)CCCC[P+](c1ccccc1)(c1ccccc1)c1ccccc1 | inactive
OC1(c2ccccc2)CCNCC1 | inactive
O=C(O)Cn1c(=O)n(Cc2ccc(Br)cc2F)c(=O)c2ccc(Cl)cc21 | inactive
CC(NC(CCc1ccccc1)C(=O)O)C(=O)N1C(=O)N(C)CC1C(=O)O (stereo not given) | inactive

SMILES | Potency
Nc1cccc2c(N)cccc12 | inactive
C=CCOc1cc(Cl)ccc1C(=O)NCCN(CC)CC | inactive
O=C(CCCl)NCc1ccccc1 | inactive
CC(=O)CC/C=C(\C)CC/C=C(\C)CC/C=C(\C)CCC=C(C)C | inactive
CN1[C@@H]2CC[C@H]1CC(NC(=O)n1c(=O)[nH]c3ccccc31)C2 (stereo not given in full) | inactive
O=C(O)[C@H](O)[C@@H](O)[C@H](O[C@@H]1O[C@H](CO)[C@H](O)[C@H](O)[C@H]1O)[C@H](O)CO | inactive
CC(C)C[C@H](NC(=O)CNC(=O)[C@H](Cc1ccc(O)cc1)NC(=O)[C@H](CO)NC(=O)[C@H](Cc1c[nH]c2ccccc12)NC(=O)[C@H](Cc1cnc[nH]1)NC(=O)[C@@H]1CCC(=O)N1)C(=O)N[C@@H](CCCN=C(N)N)C(=O)N1CCC[C@H]1C(=O)NCC(N)=O (stereo in doubt) | inactive
NCC(=O)O | inactive
O=[N+]([O-])c1cncn1CCN1CCOCC1 | inactive
C[C@]12CCC(=O)C=C1CC[C@@H]1[C@@H]2[C@@H](O)C[C@@]2(C)[C@H]1CC[C@]2(O)C(=O)COC(=O)CCC(=O)O | inactive
CSc1ccc(/C=C2/C(C)=C(CC(=O)O)c3cc(F)ccc32)cc1 | inactive
C/C(=N\O)[C@@H](C)NCC(C)(C)CN[C@H](C)/C(C)=N/O | inactive
Cn1cc(S(C)=O)c(=O)c2ccc(F)cc21 (stereo not given) | inactive
Cc1ccc(C(C)OC(=O)C2(C)CCC(C(=O)O)C2(C)C)cc1 (stereo not given) | inactive
Cc1coc2ccccc2c1=O | inactive
Cc1ccc(/C=N/n2c(-c3ccccc3)csc2=S)cc1 | inactive
CC1(C)O[C@@H]2C[C@H]3[C@@H]4C[C@H](F)C5=CC(=O)C=C[C@]5(C)[C@@]4(F)[C@@H](O)C[C@]3(C)[C@]2(C(=O)CO)O1 | inactive
CCCc1c2oc(C(=O)O)cc(=O)c2cc2c(=O)cc(C(=O)O)n(CC)c12 | inactive
CCCCOCCOC(=O)c1cccnc1 | inactive
CCCC(CCC)(C(=O)OCC)C(=O)OCC | inactive
